Assay results from ChEMBL document CHEMBL1961873, “Compounds: GSK PKIS; Assays: Nanosyn kinase panel” (2012).

Columns and labels:
[1] = target: Ribosomal protein S6 kinase alpha-6 (Homo sapiens) (UniProt Q9UK32); conditions: at 1 µM;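 further: each value is a mean inhibition of RSK4 from a GSK PKIS panel screen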
[2] = target: T1, Serine/threonine-protein kinase Sgk1 (Homo sapiens) (UniProt O00141); conditions: at 0.1 µM
T1 sequence (whole entry): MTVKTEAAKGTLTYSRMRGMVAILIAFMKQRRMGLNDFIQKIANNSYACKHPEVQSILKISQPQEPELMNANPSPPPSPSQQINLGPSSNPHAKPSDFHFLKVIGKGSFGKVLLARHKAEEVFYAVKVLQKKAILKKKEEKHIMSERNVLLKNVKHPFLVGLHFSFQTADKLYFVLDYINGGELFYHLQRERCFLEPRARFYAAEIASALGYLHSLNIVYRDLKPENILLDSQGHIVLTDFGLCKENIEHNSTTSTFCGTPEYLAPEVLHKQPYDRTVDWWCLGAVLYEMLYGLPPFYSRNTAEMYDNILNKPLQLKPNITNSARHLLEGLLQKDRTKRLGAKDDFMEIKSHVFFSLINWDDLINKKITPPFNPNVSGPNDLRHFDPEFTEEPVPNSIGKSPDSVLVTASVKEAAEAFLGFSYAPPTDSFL

[3] = target: T1, Serine/threonine-protein kinase Sgk1 (Homo sapiens); conditions: at 1 µM
[4] = target: T2, Serine/threonine-protein kinase Sgk2 (Homo sapiens) (UniProt Q9HBY8); conditions: at 0.1 µM
T2 sequence (whole entry): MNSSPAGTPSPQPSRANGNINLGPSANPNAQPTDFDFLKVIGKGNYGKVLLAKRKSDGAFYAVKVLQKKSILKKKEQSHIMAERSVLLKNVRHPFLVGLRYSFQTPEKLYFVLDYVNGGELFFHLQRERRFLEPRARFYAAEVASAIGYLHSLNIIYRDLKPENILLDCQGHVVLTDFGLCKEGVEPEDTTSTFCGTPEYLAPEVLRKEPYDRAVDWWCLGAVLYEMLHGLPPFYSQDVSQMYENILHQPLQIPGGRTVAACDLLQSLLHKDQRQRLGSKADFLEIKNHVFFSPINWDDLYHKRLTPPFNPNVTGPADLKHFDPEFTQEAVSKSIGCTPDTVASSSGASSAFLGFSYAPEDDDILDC

[5] = target: T2, Serine/threonine-protein kinase Sgk2 (Homo sapiens); conditions: at 1 µM
[6] = target: T3, Serine/threonine-protein kinase Sgk3 (Homo sapiens) (UniProt Q96BR1); conditions: at 0.1 µM
T3 sequence (whole entry): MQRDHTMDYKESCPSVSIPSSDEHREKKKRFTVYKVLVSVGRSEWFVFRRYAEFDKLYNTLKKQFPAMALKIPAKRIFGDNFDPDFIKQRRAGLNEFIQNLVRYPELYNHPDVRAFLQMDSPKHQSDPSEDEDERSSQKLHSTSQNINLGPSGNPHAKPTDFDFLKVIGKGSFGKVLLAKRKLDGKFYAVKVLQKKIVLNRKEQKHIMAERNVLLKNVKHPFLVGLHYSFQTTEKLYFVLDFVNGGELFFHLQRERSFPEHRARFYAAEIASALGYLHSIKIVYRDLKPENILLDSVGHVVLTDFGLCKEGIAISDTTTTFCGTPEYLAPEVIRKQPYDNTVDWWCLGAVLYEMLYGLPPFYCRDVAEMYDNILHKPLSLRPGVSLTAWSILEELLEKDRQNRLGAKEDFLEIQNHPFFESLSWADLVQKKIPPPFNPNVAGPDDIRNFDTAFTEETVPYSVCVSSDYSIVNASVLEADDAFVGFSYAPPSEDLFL

[7] = target: T3, Serine/threonine-protein kinase Sgk3 (Homo sapiens); conditions: at 1 µM
[8] = target: 5'-AMP-activated protein kinase catalytic subunit alpha-1 (Homo sapiens) (UniProt Q13131); conditions: at 0.1 µM
Chain of 5'-AMP-activated protein kinase catalytic subunit alpha-1 (Homo sapiens) (Q13131 whole entry, looked up): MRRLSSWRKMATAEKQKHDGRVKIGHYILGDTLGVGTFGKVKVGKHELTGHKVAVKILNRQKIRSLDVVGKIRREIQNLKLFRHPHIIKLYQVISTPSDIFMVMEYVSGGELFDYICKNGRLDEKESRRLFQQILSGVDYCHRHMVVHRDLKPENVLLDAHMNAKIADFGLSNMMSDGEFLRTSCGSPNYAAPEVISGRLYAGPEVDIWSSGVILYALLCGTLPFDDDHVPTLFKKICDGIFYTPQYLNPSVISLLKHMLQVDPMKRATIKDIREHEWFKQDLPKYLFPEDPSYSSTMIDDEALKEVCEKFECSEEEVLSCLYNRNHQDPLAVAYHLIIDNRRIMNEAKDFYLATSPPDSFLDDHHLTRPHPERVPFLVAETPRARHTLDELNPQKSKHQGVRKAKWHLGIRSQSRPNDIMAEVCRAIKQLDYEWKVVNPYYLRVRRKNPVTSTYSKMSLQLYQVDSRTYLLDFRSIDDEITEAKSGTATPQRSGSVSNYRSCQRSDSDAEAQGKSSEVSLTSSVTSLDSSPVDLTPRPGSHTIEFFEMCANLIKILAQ

[9] = target: 5'-AMP-activated protein kinase catalytic subunit alpha-1 (Homo sapiens) (UniProt Q13131); conditions: at 1 µM
[10] = target: 5'-AMP-activated protein kinase catalytic subunit alpha-2 (Homo sapiens) (UniProt P54646); conditions: at 0.1 µM
Chain of 5'-AMP-activated protein kinase catalytic subunit alpha-2 (Homo sapiens) (P54646 whole entry, looked up): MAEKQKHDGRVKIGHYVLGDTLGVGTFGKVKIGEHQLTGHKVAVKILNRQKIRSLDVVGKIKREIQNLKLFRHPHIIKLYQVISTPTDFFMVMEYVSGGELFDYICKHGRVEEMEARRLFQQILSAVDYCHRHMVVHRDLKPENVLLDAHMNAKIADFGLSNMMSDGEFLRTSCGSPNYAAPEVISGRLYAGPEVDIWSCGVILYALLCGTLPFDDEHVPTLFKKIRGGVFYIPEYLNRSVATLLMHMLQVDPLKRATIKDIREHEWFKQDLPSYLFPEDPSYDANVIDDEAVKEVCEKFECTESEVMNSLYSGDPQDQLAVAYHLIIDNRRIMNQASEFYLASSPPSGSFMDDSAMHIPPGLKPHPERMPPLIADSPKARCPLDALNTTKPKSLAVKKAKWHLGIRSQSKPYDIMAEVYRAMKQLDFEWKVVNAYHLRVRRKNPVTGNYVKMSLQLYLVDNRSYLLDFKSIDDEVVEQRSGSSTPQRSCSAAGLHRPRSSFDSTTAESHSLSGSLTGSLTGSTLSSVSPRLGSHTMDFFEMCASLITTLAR

[11] = target: 5'-AMP-activated protein kinase catalytic subunit alpha-2 (Homo sapiens) (UniProt P54646); conditions: at 1 µM
[12] = target: T4, NUAK family SNF1-like kinase 1 (Homo sapiens) (UniProt O60285); conditions: at 0.1 µM
T4 sequence (whole entry): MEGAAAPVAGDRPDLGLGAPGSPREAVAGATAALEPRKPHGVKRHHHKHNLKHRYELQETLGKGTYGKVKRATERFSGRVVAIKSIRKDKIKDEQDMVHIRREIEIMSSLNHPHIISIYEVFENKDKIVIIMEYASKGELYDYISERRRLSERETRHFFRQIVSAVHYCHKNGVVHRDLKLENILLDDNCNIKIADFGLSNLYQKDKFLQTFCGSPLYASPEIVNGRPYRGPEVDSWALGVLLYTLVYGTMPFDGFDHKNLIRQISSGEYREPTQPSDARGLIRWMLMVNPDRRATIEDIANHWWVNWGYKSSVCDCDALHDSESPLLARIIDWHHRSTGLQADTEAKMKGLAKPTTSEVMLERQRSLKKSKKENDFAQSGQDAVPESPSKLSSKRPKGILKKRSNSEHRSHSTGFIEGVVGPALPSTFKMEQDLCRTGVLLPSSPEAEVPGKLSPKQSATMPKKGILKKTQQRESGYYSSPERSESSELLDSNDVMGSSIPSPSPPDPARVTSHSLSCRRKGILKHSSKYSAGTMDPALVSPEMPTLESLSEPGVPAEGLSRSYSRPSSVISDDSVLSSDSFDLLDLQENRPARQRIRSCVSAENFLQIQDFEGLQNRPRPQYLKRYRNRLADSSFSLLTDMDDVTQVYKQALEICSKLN

[13] = target: T4, NUAK family SNF1-like kinase 1 (Homo sapiens); conditions: at 1 µM
[14] = target: T5, Serine/threonine-protein kinase BRSK1 (Homo sapiens) (UniProt Q8TDC3); conditions: at 0.1 µM
T5 sequence (whole entry): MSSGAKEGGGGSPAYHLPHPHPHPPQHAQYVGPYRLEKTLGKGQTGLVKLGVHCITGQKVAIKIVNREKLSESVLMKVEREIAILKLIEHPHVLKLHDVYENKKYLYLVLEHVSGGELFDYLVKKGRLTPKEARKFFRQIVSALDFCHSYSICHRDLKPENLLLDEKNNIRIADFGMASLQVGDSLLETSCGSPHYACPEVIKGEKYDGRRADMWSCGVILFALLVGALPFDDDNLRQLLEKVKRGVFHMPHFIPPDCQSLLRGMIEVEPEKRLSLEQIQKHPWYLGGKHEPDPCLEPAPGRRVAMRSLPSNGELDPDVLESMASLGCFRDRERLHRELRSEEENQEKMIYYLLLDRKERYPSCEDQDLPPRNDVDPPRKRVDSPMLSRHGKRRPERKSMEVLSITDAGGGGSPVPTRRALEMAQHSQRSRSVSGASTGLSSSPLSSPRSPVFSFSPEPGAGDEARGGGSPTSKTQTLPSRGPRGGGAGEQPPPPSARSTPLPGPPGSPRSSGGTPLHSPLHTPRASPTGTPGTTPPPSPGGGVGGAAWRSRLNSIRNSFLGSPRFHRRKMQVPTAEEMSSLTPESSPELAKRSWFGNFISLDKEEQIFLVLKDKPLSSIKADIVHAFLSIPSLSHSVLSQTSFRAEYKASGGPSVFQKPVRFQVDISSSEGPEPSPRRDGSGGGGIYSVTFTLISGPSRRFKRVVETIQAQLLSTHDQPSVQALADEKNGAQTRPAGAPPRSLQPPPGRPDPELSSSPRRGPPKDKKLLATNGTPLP

[15] = target: T5, Serine/threonine-protein kinase BRSK1 (Homo sapiens); conditions: at 1 µM
[16] = target: T6, Serine/threonine-protein kinase BRSK2 (Homo sapiens) (UniProt Q8IWQ3); conditions: at 0.1 µM
T6 sequence (whole entry): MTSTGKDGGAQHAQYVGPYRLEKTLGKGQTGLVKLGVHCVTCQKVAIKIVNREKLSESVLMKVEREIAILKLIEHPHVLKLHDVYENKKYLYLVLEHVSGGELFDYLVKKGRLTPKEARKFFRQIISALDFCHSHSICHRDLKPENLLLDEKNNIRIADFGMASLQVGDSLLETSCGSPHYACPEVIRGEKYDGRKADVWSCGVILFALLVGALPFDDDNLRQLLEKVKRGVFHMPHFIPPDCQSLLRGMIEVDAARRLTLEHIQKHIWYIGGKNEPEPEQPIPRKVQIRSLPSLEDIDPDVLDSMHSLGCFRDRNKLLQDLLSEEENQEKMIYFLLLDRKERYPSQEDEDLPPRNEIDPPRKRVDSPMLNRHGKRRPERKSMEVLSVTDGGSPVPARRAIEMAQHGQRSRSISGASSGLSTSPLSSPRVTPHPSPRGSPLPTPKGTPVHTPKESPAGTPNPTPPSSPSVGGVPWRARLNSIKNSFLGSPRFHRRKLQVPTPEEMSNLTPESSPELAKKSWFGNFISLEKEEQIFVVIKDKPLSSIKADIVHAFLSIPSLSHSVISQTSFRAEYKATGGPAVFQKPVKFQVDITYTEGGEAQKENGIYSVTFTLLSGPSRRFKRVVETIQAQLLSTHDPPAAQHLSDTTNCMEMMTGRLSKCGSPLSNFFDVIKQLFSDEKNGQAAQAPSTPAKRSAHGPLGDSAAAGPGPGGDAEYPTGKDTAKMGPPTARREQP

[17] = target: T6, Serine/threonine-protein kinase BRSK2 (Homo sapiens); conditions: at 1 µM
[18] = target: Calcium/calmodulin-dependent protein kinase type 1D (Homo sapiens) (UniProt Q8IU85); conditions: at 0.1 µM
Chain of Calcium/calmodulin-dependent protein kinase type 1D (Homo sapiens) (Q8IU85 whole entry, looked up): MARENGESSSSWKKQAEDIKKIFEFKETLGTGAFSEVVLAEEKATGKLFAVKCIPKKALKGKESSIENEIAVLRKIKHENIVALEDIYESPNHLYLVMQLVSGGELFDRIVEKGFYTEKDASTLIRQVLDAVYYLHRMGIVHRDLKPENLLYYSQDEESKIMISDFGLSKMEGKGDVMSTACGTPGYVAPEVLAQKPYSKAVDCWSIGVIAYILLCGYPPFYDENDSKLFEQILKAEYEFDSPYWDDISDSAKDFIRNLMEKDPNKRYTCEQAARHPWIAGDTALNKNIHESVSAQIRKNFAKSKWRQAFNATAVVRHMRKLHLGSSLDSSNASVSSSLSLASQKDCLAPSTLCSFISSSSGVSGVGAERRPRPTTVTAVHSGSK

[19] = target: Calcium/calmodulin-dependent protein kinase type 1D (Homo sapiens) (UniProt Q8IU85); conditions: at 1 µM
[20] = target: Calcium/calmodulin-dependent protein kinase type II subunit alpha (Homo sapiens) (UniProt Q9UQM7); conditions: at 0.1 µM;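 further: reported values are averages (mean inhibition of CAMK2A)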
Chain of Calcium/calmodulin-dependent protein kinase type II subunit alpha (Homo sapiens) (Q9UQM7 whole entry): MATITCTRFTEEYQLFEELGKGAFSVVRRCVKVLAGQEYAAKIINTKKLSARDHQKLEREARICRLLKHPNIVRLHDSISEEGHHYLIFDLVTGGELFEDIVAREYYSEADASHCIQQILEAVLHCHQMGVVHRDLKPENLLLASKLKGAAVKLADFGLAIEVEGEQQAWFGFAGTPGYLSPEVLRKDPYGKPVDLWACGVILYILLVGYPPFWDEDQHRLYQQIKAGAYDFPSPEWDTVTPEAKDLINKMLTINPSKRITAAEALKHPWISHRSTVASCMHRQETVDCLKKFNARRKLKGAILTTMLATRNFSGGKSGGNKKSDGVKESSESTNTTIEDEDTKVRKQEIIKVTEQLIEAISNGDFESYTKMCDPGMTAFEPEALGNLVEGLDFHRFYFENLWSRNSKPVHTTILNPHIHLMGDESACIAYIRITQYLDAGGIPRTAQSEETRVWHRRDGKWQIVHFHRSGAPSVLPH

Chain of Ribosomal protein S6 kinase alpha-6 (Homo sapiens) (Q9UK32 whole entry): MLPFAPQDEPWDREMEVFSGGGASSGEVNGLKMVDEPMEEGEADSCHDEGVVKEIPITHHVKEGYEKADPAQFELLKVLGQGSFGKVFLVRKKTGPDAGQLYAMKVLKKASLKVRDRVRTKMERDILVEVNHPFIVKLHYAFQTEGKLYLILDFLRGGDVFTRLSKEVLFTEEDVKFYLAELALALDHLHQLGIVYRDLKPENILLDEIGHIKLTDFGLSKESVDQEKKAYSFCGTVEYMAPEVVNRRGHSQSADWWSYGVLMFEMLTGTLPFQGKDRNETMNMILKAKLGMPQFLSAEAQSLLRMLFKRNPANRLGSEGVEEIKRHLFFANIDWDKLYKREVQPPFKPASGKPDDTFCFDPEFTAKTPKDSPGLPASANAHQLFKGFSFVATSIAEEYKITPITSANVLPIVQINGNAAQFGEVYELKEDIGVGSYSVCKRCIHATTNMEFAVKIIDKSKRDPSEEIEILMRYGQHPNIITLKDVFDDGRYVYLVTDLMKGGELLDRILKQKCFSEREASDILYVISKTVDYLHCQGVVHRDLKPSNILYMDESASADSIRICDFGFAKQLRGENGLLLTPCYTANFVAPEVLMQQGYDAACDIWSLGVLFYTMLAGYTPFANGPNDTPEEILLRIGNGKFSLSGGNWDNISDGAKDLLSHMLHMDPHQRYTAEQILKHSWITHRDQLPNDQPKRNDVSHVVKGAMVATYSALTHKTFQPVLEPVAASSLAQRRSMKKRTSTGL

| Compound | inhibition [1] [%] | inhibition [2] [%] | inhibition [3] [%] | inhibition [4] [%] | inhibition [5] [%] | inhibition [6] [%] | inhibition [7] [%] | inhibition [8] [%] | inhibition [9] [%] | inhibition [10] [%] | inhibition [11] [%] | inhibition [12] [%] | inhibition [13] [%] | inhibition [14] [%] | inhibition [15] [%] | inhibition [16] [%] | inhibition [17] [%] | inhibition [18] [%] | inhibition [19] [%] | inhibition [20] [%] |
| --- | --- | --- | --- | --- | --- | --- | --- | --- | --- | --- | --- | --- | --- | --- | --- | --- | --- | --- | --- | --- |
| c1ccc(Oc2ccc(Nc3ncc(-c4ccccc4)o3)cc2)cc1 | 0.25 | 2.19 | 2.9 | 6.17 | 2.79 | 3.61 | 3.17 | 0.33 | 3.46 | 1.31 | 2.49 | -0.75 | 5.38 | -0.66 | 0.76 | 0 | 1.39 | 0.01 | 0.14 | -0.24 |
| CCc1cccc(CC)c1/C=C/c1cncc(C(=O)NC)c1 | 1.72 | 2.19 | -0.86 | 3.62 | -2.52 | 0.54 | 0.72 | 1.05 | 1.48 | 0.22 | 2.36 | 1.6 | 6.57 | 1.79 | 0.96 | 0.46 | 0.3 | 0.62 | 1.99 | 3.18 |
